B1: PhoQ; a variant is named by its letters at X, in order, P23837 (parent)
chain: MKKLLRLFFPLSLRVRFLLATAAVVLVLSLAYGMVALIGYSVSFDKTTFRLLRGESNLFYTLAKWENNKLHVELPENIDKQSPTMTLIYDENGQLLWAQRDVPWLMKMIQPDWLKSNGFHEIEADVNDTSLLLSGDHSIQQQLQEVREDDDDAEMTHSVAVNVYPATSRMPKLTIVVVDTIPVELKSSYMVWSWFIYVLSANLLLVIPLLWVAAWWSLRPIEALAKEVRELEEHNRELLNPATTRELTSLVRNLNRLLKSERERYDKYRTTLTDLTHSLKTPLXXLQXXLRSLRSEKMSVSDAEPVMLEQISRISQQIGYYLHRASMRGGTLLSRELHPVAPLLDNLTSALNKVYQRKGVNISLDISPEISFVGEQNDFVEVMGNVLDNACKYCLEFVEISARQTDEHLYIVVEDDGPGIPLSKREVIFDRGQRVDTLRPGQGVGLAVAREITEQYEGKIVAGESMLGGARMEVIFGRQHSAPKDE

The full ranking holds about 140,000 sequences; the median of “enrichment ratio after two sorts for PhoP signalling” is about 0, and the highest 2% start at about 11. This is one part of a sample in which the highest values are shown more often than they occur.

In this experiment the parent is B1. The experiment in a line: enrichment ratio after two sorts for PhoP signalling (ratio (wild type AVST 3.29)); higher = more functional. Particulars: with PhoP (E. coli).
As for LNVR, the enrichment ratio is at most 0.25.
Turning to KVQP, the enrichment ratio is at most 0.25.
Then FGEF, with at most 0.25; and ATMQ, with 3.23; and PWPQ, with at most 0.25.
Then PECM, with at most 0.25; and VWYR, with at most 0.25.
For STMQ, the enrichment ratio turned out to be 12.
To NSMQ belongs at most 0.25; to SQMQ, 7.7.
To KSMQ belongs at most 0.25; to TSMQ, 13.9.
Then SWMQ, with at most 0.25; and RQGA, with at most 0.25; and FECY, with at most 0.25.
On to KYKH, for which the enrichment ratio was at most 0.25.
Then YIRN, with at most 0.25; and FEWK, with at most 0.25.
To FYPG belongs at most 0.25; to EFYK, at most 0.25.
Then IDSN, with at most 0.25; and AILV, with 5.12.
On to VCLV, for which the enrichment ratio was 13.
For KCLV, the enrichment ratio was at most 0.25.
To ANLV belongs 14.1; to AHLV, 1.12; to VYLV, at most 0.25.
With AYLV, the enrichment ratio was 3.08.
Take AKLV: the enrichment ratio came to 16.2.
To VFLV belongs at most 0.25; to MKLV, 9.89.
Turning to QCLV, the enrichment ratio was 1.13.
GCLV: the enrichment ratio worked out at 14.5.
Then RCEW, with at most 0.25; and VEQN, with at most 0.25; and PFRI, with at most 0.25.
Then SNAR, with at most 0.25; and LYVG, with at most 0.25.
In the case of WLGW, the enrichment ratio is at most 0.25.
To SNLV belongs 15.8; to TPLV, at most 0.25; to SRLV, 0.905.
To IILV belongs 1.58.
IFLV: the enrichment ratio is at most 0.25.
Then KALV, with at most 0.25; and YALV, with 11.1; and AALV, with 12.9.
To ICLV belongs 18.8; to HKLV, 0.341.
Then TKLV, with 23.3.
On to KKLV, for which the enrichment ratio is at most 0.25.
To EKVF belongs at most 0.25; to HDKH, at most 0.25; to VLRH, at most 0.25.
Take RKNR: the enrichment ratio was at most 0.25.
To SYSF belongs at most 0.25; to DGQH, at most 0.25.
Take YPAE: the enrichment ratio is at most 0.25.
As to NFWK, the enrichment ratio is at most 0.25.
Then MMNV, with at most 0.25; and IALV, with 13.1.
To NALV belongs at most 0.25.
GILV: the enrichment ratio amounted to 10.9.
Then GSHK, with at most 0.25; and WILV, with at most 0.25; and GNLV, with 11.9.
To LNLV belongs at most 0.25; to IPLV, at most 0.25; to GSLV, 17.9.
Then QWMF, with at most 0.25.
VRHG: the enrichment ratio was at most 0.25.
To GYNH belongs at most 0.25; to TDKY, at most 0.25; to TGYH, 1.03.
Then IQEV, with at most 0.25; and PSYQ, with 1.11.
As to ACTH, the enrichment ratio amounted to 2.87.
To AMWI belongs at most 0.25; to AMVW, 11.8; to LWHD, at most 0.25.
Then ACGH, with 13.6; and VLVW, with at most 0.25; and PWHD, with at most 0.25.
To AWHD belongs 24.7; to AMTS, 13.9.
Regarding NMVW, the enrichment ratio is at most 0.25.
To AITS belongs 9.53; to ACNH, at most 0.25.
For the variant SCPW, the enrichment ratio is at most 0.25.
Then KEAN, with at most 0.25.
Then YKMT, with 0.253.
For GVMF, the enrichment ratio is 2.88.
To MYDC belongs at most 0.25.
To VHEE belongs at most 0.25; to MGNK, at most 0.25; to EGFI, at most 0.25.
Then EGVD, with at most 0.25; and QFHL, with at most 0.25; and WTPV, with at most 0.25.
As for FCGM, the enrichment ratio was at most 0.25.
To WFML belongs at most 0.25; to GWCM, at most 0.25; to QTWG, at most 0.25.
To AKTD belongs at most 0.25; to KKTI, at most 0.25.
Then AMTH, with 0.411; and AIFC, with at most 0.25.
As for AIGH, the enrichment ratio was 2.15.
To AITC belongs 19; to KKTC, at most 0.25.
To AMYD belongs at most 0.25; to AMGH, 51.
To AKTI belongs 23.6; to AMTD, at most 0.25.
With AMGD, the enrichment ratio was determined as 11.5.
Then DKAP, with at most 0.25; and KDMR, with at most 0.25.
Then TRNK, with at most 0.25; and HVKY, with at most 0.25.
On to PFRW, for which the enrichment ratio is at most 0.25.
Then KMGT, with at most 0.25; and QKFN, with at most 0.25.
To RPYD belongs at most 0.25; to NMVQ, at most 0.25.
Then AKTC, with 30.2; and AMPM, with at most 0.25.
Turning to NMTI, the enrichment ratio was at most 0.25.
To AMWM belongs at most 0.25; to AKFC, at most 0.25.
Then AMVA, with at most 0.25; and AITI, with 10.7; and AMTI, with 11.6.
For the variant AMVQ, the enrichment ratio amounted to 13.1.
To AMIM belongs 29.3.
To AKTK belongs at most 0.25; to DMSC, at most 0.25; to KPPG, at most 0.25.
To MFQM belongs at most 0.25; to IEMM, at most 0.25; to MKCV, at most 0.25.
As for WYPM, the enrichment ratio was at most 0.25.
Take IISF: the enrichment ratio was at most 0.25.
To KMPW belongs at most 0.25; to LYRY, at most 0.25; to PGVK, at most 0.25.
Then AKAQ, with 7.28.
Then AMTC, with 20.7; and AHGQ, with at most 0.25; and NMGQ, with at most 0.25.
As to AMAQ, the enrichment ratio was 12.1.
Turning to AMNK, the enrichment ratio was at most 0.25.
To AMFC belongs at most 0.25; to AMGQ, 13.7.
